# Shown are actives, neighbours in structure and some others; about 32% of the full set was active somewhere.
# CYP2C9 inh: human CYP2C9 inhibition | P11712 | CYP2C9 Supersomes, luciferin-H conversion, luminescence | inhibition, % at 5 µM | 96,000 tested, 20% active | AID 777;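 active = blocking of liver enzyme CYP2C9 beyond about 50% at 5 µM, limit read from the data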
# Target sequence (P11712 whole entry, looked up): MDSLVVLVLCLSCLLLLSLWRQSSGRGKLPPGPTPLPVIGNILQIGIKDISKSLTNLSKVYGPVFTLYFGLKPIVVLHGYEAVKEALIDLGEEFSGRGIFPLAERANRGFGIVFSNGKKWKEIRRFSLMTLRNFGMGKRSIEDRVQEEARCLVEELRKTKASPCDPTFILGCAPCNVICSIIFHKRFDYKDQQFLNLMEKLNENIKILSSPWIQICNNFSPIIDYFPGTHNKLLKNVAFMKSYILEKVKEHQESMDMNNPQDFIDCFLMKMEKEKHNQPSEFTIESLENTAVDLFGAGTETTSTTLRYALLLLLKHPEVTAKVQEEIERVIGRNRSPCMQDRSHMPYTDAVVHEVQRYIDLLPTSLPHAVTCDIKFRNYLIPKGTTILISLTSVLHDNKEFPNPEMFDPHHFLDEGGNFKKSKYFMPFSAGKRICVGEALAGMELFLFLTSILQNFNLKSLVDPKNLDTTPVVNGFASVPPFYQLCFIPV
# PostGolgi ctrl: inhibits growth of the yeast control strain | 98,000 tested, 5% active | efflux-deficient yeast background strain, growth absorbance A615, 16 h | inhibition, % at 10 µM
# CYP2C19 activ: cytochrome P450 2C19 (human) activation; AID 1025; recombinant CYP2C19, luciferin-H EGE luminescence; active compounds read high; 0 = fully inhibited enzyme, 1 = untreated enzyme; activation factor at 5 µM; 96,000 tested, under 10 active; P33261;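 active = activation factor of at least 2 at 5 µM in the primary screen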
# CYP2C19 inh: human CYP2C19 inhibition | 96,000 tested, 21% active | inhibition, % at 5 µM | CYP2C19 Supersomes, luciferin-H EGE luminescence, 30 min;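 active = CYP2C19 inhibition above a set limit at 5 µM in the primary screen, cut at about 50% in these data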
# CYP2C9 activ: increases human cytochrome P450 2C9 activity; P11712; recombinant CYP2C9, luciferin-H conversion, luminescence; active compounds read high; factor 1 = untreated enzyme, 0 = blocked; activation factor at 5 µM; 96,000 tested, 1.4% active;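 active = activation factor of 2 or more for CYP2C9 at a 5 µM dose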
# PostGolgi yeast: growth inhibition of a yeast mutant, post-Golgi transport screen. post-Golgi transport phenotypic cell assay. inhibition, % at 10 µM. 98,000 tested, 0.9% active. AID 739;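 also: yeast cells grown in 1536-well plates; yeast grown about 18 h at 30C before absorbance read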
# A number is an active result; 0 = inactive; - = no result shown. Rule as the data show it, unless noted: active = inhibition above about 30%; inactive = the rest.
SMILES,CYP2C9 inh,PostGolgi ctrl,CYP2C19 activ,CYP2C19 inh,CYP2C9 activ,PostGolgi yeast
COc1ccc(CCNC(=O)CC2COc3ccccc3O2)cc1OC (stereo not given),97.1,0,0,96.6,0,0
CS(=O)(=O)Nc1ccc(N2CCCCC2)c(Cl)c1,0,0,0,0,0,0
O=P(O)(O)CP(=O)(O)O,0,0,0,0,0,0
CC(=O)Nc1cccc(C(=O)OCc2ccc(C(=O)Oc3ccc(Cl)cc3)cc2)c1,0,0,0,0,0,0
COc1cc2c(cc1OC)C(C(=O)NCC1COc3ccccc3O1)C(c1cccnc1)N(C)C2=O (stereo not given),0,0,0,0,0,0
O=C(CSc1nc2ccccc2c(=O)n1NC(=O)Cc1ccccc1)NCc1ccco1,88,0,0,0,0,0
O=C(Nc1cccc(C(F)(F)F)c1)c1ccc(Cn2cc(Br)cn2)o1,69,38,0,85,0,0
CN(C)c1ccc(CNC2CC(C)(C)NC(C)(C)C2)cc1,0,0,0,0,0,0
C=C(Cl)COc1ccc2c(CC)cc(=O)oc2c1,0,0,0,0,0,0
CC1(C)N([O-])C2=C(c3ccccc3C2=O)[N+](=O)C1(C)C,0,0,0,0,0,0
CCN(CC)S(=O)(=O)c1cccc(-c2nnc(SCC(=O)c3cc(C)n(C)c3C)o2)c1,0,0,0,0,0,0
COc1cccc(CNC(=O)C2CCN(S(=O)(=O)c3cccs3)CC2)c1,0,0,0,0,0,0
CCOC(=O)c1cccc(NC(=O)CSc2nc3ccccc3c(=O)n2CC)c1,51,0,0,0,0,0
Cc1cccc(N/C(=N\S(=O)(=O)c2ccccc2)C(F)(F)F)c1,56,0,0,0,0,0
Cc1ccc(NC(=O)CN2C(=O)NC3(CCc4ccccc43)C2=O)cc1Cl (stereo not given),0,0,0,0,0,0
Cn1cccc1/C=N/n1c(-c2ccccc2)n[nH]c1=S,0,0,0,0,0,0
Cc1nn(-c2ccccc2)c2sc(C(=O)OCc3nnc(-c4ccccc4)o3)cc12,55,0,0,0,0,0
CS(=O)(=O)N(CC(=O)NCc1ccncc1)c1ccc(Cl)c(Cl)c1,99,0,0,100,0,0
COc1c2ccc(C(=O)NCc3cc(C(F)(F)F)cc(C(F)(F)F)c3)cc2nn1C,0,0,0,0,0,0
C/C=C(\C)CN1CCN(c2cccc(C)c2C)CC1,0,0,0,0,0,0
CC1(C)Cc2noc(N)c2C(C)(C)N1OC(=O)c1scc2c1OCCO2,0,0,0,51,0,0
CCCc1cc(=O)[nH]c(Nc2ccc(OC)c(Cl)c2)n1,72,0,0,0,0,0
O=C1NC(=O)/C(=C\c2ccccc2Oc2ccc(F)c(F)c2)S1,85,43,0,0,0,0
CCCCn1c(-c2ccccc2)cnc1SCC(=O)NCCc1ccc(OC)c(OC)c1,90,0,0,96,0,0
Cc1cnn(-c2ccc3nnc(-c4ccc(Cl)cc4)n3n2)c1,0,0,0,0,0,0
SMILES,CYP2C9 inh,PostGolgi ctrl,CYP2C19 activ,CYP2C19 inh,CYP2C9 activ,PostGolgi yeast
O=C(C1CCCCC1)N(Cc1ccccc1)c1ccccn1,0,0,0,0,0,0
CSc1nc(C)c2c(n1)N(c1ccc(C(C)C)cc1)CC2,0,0,0,0,0,0
CCn1c(SCC(=O)OC2CCCCC2)nc2ccccc2c1=O,77,0,0,87,0,0
COC(=O)C1CCN(C(=O)c2ccc(SC)cc2OC)CC1,0,0,0,99,0,0
CCCc1nc(N2CCCC2)c(C#N)c2c1CCCC2,73,0,0,0,0,0
COc1ccc(N(CC(=O)NCc2cccnc2)S(=O)(=O)c2c(C)nn(C)c2C)cc1,0,37,0,64,0,0
Cc1ccc(CSc2ncccc2C(=O)O)cc1,0,0,0,0,0,0
CCN=C(Nc1ccc(Cl)cc1)c1cccnc1,0,0,0,0,0,0
Cc1cc(C)nc(N2CCC(C(=O)NCc3cccc(C(F)(F)F)c3)CC2)n1,0,0,0,0,0,0
COc1nc(NC(C)(C)C)nc(Oc2ccc(=O)n(-c3ccccc3)n2)n1,55.5,0,0,0,0,0
CCCc1c(O)c2ccccc2[nH]c1=O,0,0,0,0,0,0
CC(CCc1ccco1)NC(=O)c1cc2c(-c3ccccc3F)nn(C)c2s1 (stereo not given),93,0,0,78,0,0
Cc1cc(=O)n2nc(N3CCC(C(=O)N4CCN(Cc5ccccc5)CC4)CC3)sc2n1,0,0,0,0,0,0
COc1ccc(-c2ccc(-c3nnc(-c4cc(OC)ccc4OC)o3)cc2)cc1,0,0,0,0,0,0
CCc1nc2c(cnn2-c2ccc(Cl)cc2)c(=O)n1-c1ccc(OC)cc1,0,49,0,0,0,0
O=C1CC(c2cccc(Cl)c2)Cc2nc(N3CCN(c4ccccc4)CC3)ncc21 (stereo not given),0,0,0,0,0,0
FC(F)Oc1ccc(NC(=S)NN2CCOCC2)cc1,0,0,0,0,0,0
CC1(O)c2ccccc2C(=O)N1CCc1ccccc1F (stereo not given),0,0,0,96,0,0
COC(=O)c1ccccc1NC(=O)C1CC(c2ccccc2O)=NO1 (stereo not given),0,0,0,0,0,0
CCC1(C)Cc2ccccc2/C(=C/C(=O)N2CCCCC2)N1 (stereo not given),0,0,0,0,0,0
O=c1c2c(-c3ccccc3)csc2ncn1/N=C/c1c2ccccc2cc2ccccc12,85,0,0,0,0,0
O=c1c2c3nc4ccccc4nc3n(Cc3ccccc3)c2ncn1Cc1ccco1,61,0,0,0,0,0
Nc1nc(SCC(=O)C23CC4CC(CC(C4)C2)C3)n[nH]1,53,0,0,0,0,0
O=C(Nc1ccccc1)OCCNC(=O)c1cccc(Cl)c1,87,0,0,93,0,0
COc1ccccc1-c1c(C(F)(F)F)oc2cc(OC(=O)c3cccc([N+](=O)[O-])c3C)ccc2c1=O,73,0,0,76,0,0
SMILES,CYP2C9 inh,PostGolgi ctrl,CYP2C19 activ,CYP2C19 inh,CYP2C9 activ,PostGolgi yeast
c1coc(CNc2ncnc3sc4c(c23)CCCCC4)c1,93,0,0,87,0,0
COc1ccc(C)cc1NC(=O)Nc1ccccc1,0,0,0,0,0,0
CCOC(=O)N1CCC(NC(=O)CSCc2nc(-c3cccc(OC)c3)oc2C)CC1,67,0,0,57,0,0
Cc1nc(NC(=O)c2ccccc2)sc1-c1csc(NCCc2ccccc2)n1,78,0,0,0,0,0
CN1CCN(C(=O)CC23CC4CC(CC(C4)C2)C3)CC1,0,0,0,0,0,0
CCCC12CN3CC(C)(CN(C1)C3c1ccc(OC)cc1)C2=O (stereo not given),0,0,0,0,0,0
c1ccc(C2=NNC(=NC3CC3)SC2)cc1,54.2,0,0,84.2,0,0
O=C(c1cccnc1)N1CCN(c2c(Cl)cccc2[N+](=O)[O-])CC1,0,0,0,82,0,0
COc1cc(NS(=O)(=O)c2ccc(NC(=O)COc3ccc(C)cc3)cc2)nc(OC)n1,82,0,0,0,0,0

# Assay outcomes: PubChem, several laboratories
